This is a sample that favours compounds with a hit; in the whole collection about 3.2% have one here.
Sm TGR block: S. mansoni TGR enzyme inhibition | Q962Y6 | purified TGR, DTNB reduction, TNB absorbance 405 nm | Potency, µM (doses to about 114 µM), for inactives: at the top dose activity change, negative = inhibition, hits mostly inhibitors | 360,000 tested, 3% active | AID 485364; note: nearly all actives have a fitted effect of over 60% in size
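First, TGR (20 nM dispensed) and NADPH were mixed with compound. Second, a 15 min room-temperature incubation followed. Third, further NADPH and then DTNB were added to start the reaction. Finally, TNB absorbance was monitored kinetically.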
AMA1 RON2 block: inhibitors of Plasmodium falciparum AMA1-RON2 interaction | AlphaScreen AMA1-biotinylated RON2 peptide binding | Potency, µM (titrated, usually from 58.2 µM), for the others: at the highest dose activity change, negative = inhibition, actives largely listed as inhibitors | 360,000 tested, 0.2% active | AID 720542;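 note: 0% = vehicle wells and -100% = peptide control; nearly all actives have a fitted effect of over 45% in size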
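AMA1 (3D7) with his tag at 25 nM final met compounds first, then biotinylated RON2 peptide at 25 nM; detection used donor plus acceptor beads, 10 µg/mL apiece, read by AlphaScreen after 30 min at room temperature.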
AmpC detergent: AmpC beta-lactamase inhibition with detergent present; P00811; AmpC hydrolysis of nitrocefin, absorbance 480 nm, 0.01% Triton; Potency, µM (titrated, usually from 114 µM), inactives show top-dose activity change, negative = inhibition, most hits filed as inhibitors; 370,000 tested, 0.041% active;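 note: 0% = no-compound wells and -100% = no-enzyme wells; nearly all actives have a fitted effect of over 25% in size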
Target sequence (P00811 whole entry, looked up): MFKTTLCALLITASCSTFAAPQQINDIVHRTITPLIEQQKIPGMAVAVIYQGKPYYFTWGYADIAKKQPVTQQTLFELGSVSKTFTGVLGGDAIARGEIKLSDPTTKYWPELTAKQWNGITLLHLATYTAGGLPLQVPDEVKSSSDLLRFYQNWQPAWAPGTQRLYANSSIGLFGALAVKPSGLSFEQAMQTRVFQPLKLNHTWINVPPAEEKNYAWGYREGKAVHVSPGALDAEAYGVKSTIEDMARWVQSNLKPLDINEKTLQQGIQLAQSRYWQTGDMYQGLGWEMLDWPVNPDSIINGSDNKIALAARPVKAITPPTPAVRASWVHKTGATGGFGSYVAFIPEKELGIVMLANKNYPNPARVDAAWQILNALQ
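20 mM phosphate pH 7.0 + 0.01% (detergent screen) or 0.0001% Triton X-100; 5.3 nM AmpC reagent; cpd preinc 15 min RT; nitrocefin (800 uM stock) to start; A480 q20 s × 4 min; Activity was normalised to no-enzyme and no-compound control wells.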
AmpC inh no detg: inhibitors of E. coli AmpC beta-lactamase without detergent. P00811. AID 485341. Potency, µM (highest dose often 57.1 µM), without a hit: top-dose activity change, negative = inhibition, usual class: inhibitors. 330,000 tested, 0.52% active. AmpC nitrocefin hydrolysis, absorbance 480 nm, 0.0001% Triton;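 note: plate controls were no compound for no effect and no enzyme for full effect; nearly all actives have a fitted effect of over 20% in size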
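AmpC (5.3 nM in the dispensed reagent) in 20 mM phosphate pH 7.0 with 0.01% (detergent screen) or 0.0001% Triton X-100 was preincubated with compounds for 15 min at room temperature. Nitrocefin was then added from an 800 uM solution, and hydrolysis was followed at 480 nm.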
RE007 growth inh: less growth of the S. pombe RE007 Vpr strain; Potency, µM (highest dose often 92.2 µM), for the others: at the top dose activity change, negative = less growth, hits mostly inhibitors; AID 651644; S. pombe RE007 Vpr strain, BacTiter-Glo ATP luminescence, 24 h; 360,000 tested, 0.21% active; active = well fitted falling curve with a large enough effect; inconclusive = small, poorly fitted or top-dose-only effect; inactive = no such curve, though single readings can be large or run the other way; note: nearly all actives have a fitted effect of over 50% in size
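Fission yeast strain RE007, carrying one chromosomally integrated HIV-1 vpr copy, was seeded at OD 0.01 in PMG+AL medium with 23 nL pinned compound. After 24 h at 30 °C and 99% humidity, viability was read by BacTiter-Glo luminescence.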
An asterisk follows results filed as active; ? = inconclusive; nt = no result shown; [ ] = dose if it differs, or a comment. Unless noted, calls come from the whole dose curve; as a rule, active = well fitted curve in the direction sought with a large enough effect; inconclusive = small, poorly fitted or top-dose-only effect, or another doubt; inactive = no such curve, though single readings can be large; an effect the other way counts as inactive or inconclusive. Unless noted, % is set by controls: 0 for no effect and ±100 for the full control effect; potency is the fitted concentration of half-maximal effect.

SMILES | Sm TGR block | AMA1 RON2 block | AmpC detergent | AmpC inh no detg | RE007 growth inh
Cc1ccc(-c2nc3nc4ccccc4nc3n2Cc2ccco2)cc1 | 17.8µM* | -12.0% | 0.2% | -29.0% | 3.8%
O=C(O)CN1C(=O)/C(=C\c2ccc(OC(=O)c3ccco3)cc2)SC1=S | -34.5% | -9.7% | 2.5% | -29.4% | -1.5%
O=C(O)c1cccc(NC(=S)NC(=O)c2cccc(OCc3ccccc3)c2)c1 | 25.1µM* | 110.3% | 10.6% | -45.1% | 10.9%
CCOC(=O)N1CCC(NC(=O)CS(=O)(=O)Cc2nc(-c3ccccc3Cl)oc2C)CC1 | -32.5% | -11.0% | -12.0% | 117.6% | -8.8%
COc1ccc(-c2nc(C)c(CCNC(=O)C(=O)Nc3cccc(F)c3)s2)cc1OC | 2.6% | nt | 2.8% | nt | nt
COc1ccccc1NC(=O)Cn1c(CCC(=O)O)ccc1-c1ccc(C)cc1 | -23.5% | -14.7% | 1.3% | -19.8% | -0.9%
COc1ccc(N(C(=O)c2ccncc2)S(=O)(=O)c2ccc(Cl)cc2)cc1 | 20µM* | -13.9% | 9.9% | 99.3% | -4.0%
CCCCC(CC)CNC(=O)CCCn1c(=O)[nH]c2ccsc2c1=O (stereo not given) | -4.5% | nt | -6.9% | nt | nt
COc1cccc(CNC(=O)Cn2c(=O)nc(-c3ccccc3F)c3cc(Cl)ccc32)c1 | -4.3% | nt | 7.9% | nt | nt
COc1ccc(C(=O)CCN2CCN(c3ccc(OC)cc3)CC2)cc1 | 0.0% | -28.0% | 1.7% | 2.9% | ?
COc1ccc(-n2c(SCC(=O)NCc3ccc(C)cc3)nc3n[nH]c(C)c3c2=N)cc1 | 0.3% | nt | 2.3% | nt | nt
CCc1nnc2n1N=C(c1ccccc1)CS2 | 44.7µM* | -4.1% | 1.3% | -5.0% | -1.2%
Cc1ccccc1NC(=O)c1cc2c(-c3ccccc3)nn(-c3ccccc3)c2s1 | 8.6% | nt | 23.6% | nt | nt
O=C1C(c2ccc(F)cc2)N(CCc2ccc(Cl)cc2)C(=O)CN1C1CCCCCC1 (stereo not given) | 16.9% | nt | 9.5% | nt | nt
CCCS(=O)(=O)c1nc(S(=O)(=O)c2ccc(C)cc2)c(N2CC(C)OC(C)C2)s1 (stereo not given) | 17.8µM* | 13.3% | 0.9% | 99.7% | -7.9%
COc1ccc(O)c(/C=N/n2c(-c3ccco3)csc2=Nc2cccnc2)c1 | -15.8% | 42.9% | -6.2% | -9.3% | 8.5%
Cc1ccccc1OCCOc1ccccc1C=C(C#N)C#N | 3.98µM* | nt | -7.0% | -27.1% | nt
CCOC(=O)C1CCN(C(c2cccnc2)c2c(NC(=O)c3ccco3)sc(C)c2C)CC1 (stereo not given) | 7.94µM* | -19.3% | 0.1% | 11.5% | 8.8%
Cc1cccc(S(=O)(=O)N2CN(Cc3ccco3)c3nc4ccccc4nc32)c1 | 17.8µM* | 12.8% | -10.6% | -55.6% | -22.7%
O=S1(=O)c2ccccc2C(CCO)N1Cc1ccccc1 (stereo not given) | 28.2µM* | 7.0% | 6.0% | -4.7% | 8.8%
Cc1ccc(CCNC(=O)Cn2cccc2)cc1 | 50.1µM* | -9.1% | -14.5% | -20.5% | 4.7%
O=C(CCN1C(=O)/C(=C/c2ccccc2Cl)SC1=S)NC1C=CS(=O)(=O)C1 (stereo not given) | -3.9% | 2.6% | -4.0% | 28.2µM* | -3.6%
N#CC1(C#N)CC(C=O)=C(N)C1(C#N)CC(=O)c1ccc(F)cc1 (stereo not given) | 20µM* | 2.9% | ? | -44.4% | -3.7%
CCOc1ccccc1C(=O)N1CCN(CCc2ccccn2)CC1 | -4.7% | nt | 2.2% | nt | nt
Cc1ccc(N2CCN(c3nc4ccccc4n4nnnc34)CC2)c(C)c1 | 9.4% | nt | -5.0% | nt | nt
SMILES | Sm TGR block | AMA1 RON2 block | AmpC detergent | AmpC inh no detg | RE007 growth inh
CN(Cc1ccccc1)c1cc2c(c3c1ccn3C)C1CCC2O1 (stereo not given) | nt | 14.1µM* | nt | nt | ?
O=C1OCCC1Sc1nnc(-c2ccccc2)o1 (stereo not given) | -1.9% | -14.3% | ? | -21.4% | -10.8%
CCc1ccc(NC(=O)CSC2=Nc3ccccc3C3=NC(CCC(=O)NCc4ccccc4OC)C(=O)N23)cc1 (stereo not given) | -8.7% | nt | 3.6% | nt | nt
Cc1ccc(S(=O)(=O)CCC(=O)Oc2ccc3c(C)cc(=O)oc3c2)cc1 | 22.4µM* | -0.8% | ? | -24.4% | -25.3%
Cc1ccc(NC2=C(Cl)C(=O)OC2OC(=O)c2ccco2)cc1 (stereo not given) | 14.1µM* | 0.8% | ? | -59.5% | 6.3%
CCOC(=O)C1CCN(C(=O)C2CCN(C3=NS(=O)(=O)C(c4ccc(C)cc4)=C3CC)CC2)CC1 | 1.3% | nt | 23.5% | nt | nt
O=c1c(C(c2ccc(Cl)cc2)c2c(O)nc3n(c2=O)CCS3)c(O)nc2n1CCS2 | -0.6% | -3.1% | -0.7% | -22.2% | 2.7%
Cc1ccc(S(=O)(=O)c2nc(-c3ccco3)oc2SCC(=O)NCC2CCCO2)cc1 (stereo not given) | 35.5µM* | 5.5% | 2.5% | 20.5% | 1.8%
O=C1C(=C(c2ccccc2)c2ccccc2)Nc2ccccc21 | -23.5% | 25.1µM* | 0.5% | -24.2% | -18.1%
CC(=O)c1cc(-c2ccccc2)n(CC(=O)Nc2cccc(C)c2C)c1C | 0.4% | 16.1% | -7.6% | -25.0% | 15.4%
O=C(NCc1ccc2[nH]c3c(c2c1)CCCC3)c1ccc(S(=O)(=O)N2CCCC2)cc1 | 2.0% | -9.2% | -13.0% | -10.4% | 0.8%
Cc1cc(/C=C2\C(=O)NC(=O)N(c3ccc(F)cc3)C2=O)c(C)n1-c1cccc(C(=O)O)c1 | ? | -4.6% | 7.5% | -34.6% | 2.7%
O=C(NCc1ccccc1Cl)c1ccc(Nc2nc3ccccc3n3nnnc23)cc1 | 2.8% | nt | 12.2% | nt | nt
Cc1ccc(S(=O)(=O)Nc2cc3c(cc2N2CCOCC2)n(C)c(=O)n3C)c(C)c1 | ? | nt | -2.9% | nt | nt
O=C1N(c2ccccc2)C[C@@H]2C[C@@H](c3cccs3)N3CCC[C@@]123 | 15.8µM* | -6.9% | 1.3% | -12.8% | 13.3%
O=C(N/N=C/c1ccc(Br)s1)c1c[nH]c2ccccc12 | -21.3% | -0.6% | -6.6% | 25.1µM* | 2.4%
COc1ccccc1NC(=O)Cn1c(=O)n(-c2ccc(C)cc2)c(=O)c2ccc(C(=O)NCc3ccco3)cc21 | -13.6% | nt | -2.8% | nt | nt
NS(=O)(=O)c1ccc(-c2ccc(C=C3C(=O)NC(=S)NC3=O)o2)cc1 | 2.24µM* | nt | -11.6% | -34.8% | nt
Cc1cc(Nc2ccccc2F)n2nc(-c3ccccc3)nc2n1 | 2.4% | nt | 21.5% | nt | nt
O=[N+]([O-])c1cc(Cl)ccc1Nc1ccccc1 | -18.9% | 14.1µM* | -0.5% | -22.8% | 11.6%
COc1ccc(N2Cc3cccc(C(=O)Nc4cccc(F)c4)c3C2=O)cc1 | -3.5% | nt | 1.0% | nt | nt
O=C(NC1(C(F)(F)F)NC(=O)N(Cc2ccco2)C1=O)c1cccs1 (stereo not given) | 35.5µM* | -9.2% | -6.8% | -15.9% | 0.1%
CCc1ccc(S(=O)(=O)/N=C2\C=C(Nc3ccc(C(=O)O)cc3)C(=O)c3ccccc32)cc1 | -9.3% | ? | -12.8% | -32.5% | -13.2%
CCCN1CCN(c2ncnc3sc(C(=O)Nc4ccc(OC(F)(F)F)cc4)c(C)c23)CC1 | 3.7% | nt | 17.6% | nt | nt
